Experimental data taken from the supplement of paper PMC12669032.
A number with no mark means an inactive call.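 How the source made its calls: active = AUC reduced over 20% with Padj below 0.05 in at least 2 of 3 replicates; inactive = otherwise.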

Assays:
Roseburia intestinalis = assay: growth AUC relative to DMSO control (median of replicates) (fraction); higher = more growth (less inhibition), active = hit call of the paper; conditions: 20 µM; 24 h
Method in brief: (§1)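 Three biological replicates, each grown on a separate day, were combined as a median for every value. In each, a gut bacterial monoculture in mGAM started at OD600 0.05 and grew anaerobically at 37 °C with 20 µM compound (1% DMSO), with OD600 read hourly over 24 h. Area under the growth curve was normalised against the plate median of solvent-only wells, or against row and column medians on the industrial chemical plate, after the minimum OD was set to 0.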

Streptococcus salivarius = assay: as above; conditions: 20 µM; 24 h
Method in brief: as §1

Row | Compound | growth AUC (Roseburia intestinalis) | growth AUC (Streptococcus salivarius)
1 | Oc1ccccc1-c1ccccc1 | 0.939 | 1.04
2 | Cc1ccn2nc(S(=O)(=O)Nc3c(F)cccc3F)nc2n1 | 0.997 | 0.965
3 | Clc1cc(Cl)nc(-c2ccccc2)n1 | 0.956 | 0.99
4 | O=C1C(Cl)=C(Cl)C(=O)c2ccccc21 | 1.13 | 0.955
5 | O=P(OC(CCl)CCl)(OC(CCl)CCl)OC(CCl)CCl | 0.949 | 0.969
6 | CCOC(=O)c1ccccc1S(=O)(=O)NC(=O)Nc1nc(Cl)cc(OC)n1 | 1.01 | 0.972
7 | CCS(=O)(=O)CCSP(=O)(OC)OC | 1.06 | 0.957
8 | CC(C)=NOCCOC(=O)[C@@H](C)Oc1ccc(Oc2cnc3cc(Cl)ccc3n2)cc1 | 1.05 | 0.966
9 | CC1(C)[C@H](C=C(Cl)Cl)[C@H]1C(=O)OCc1c(F)c(F)cc(F)c1F | 0.946 | 1.02
10 | CC(C)OC(=O)Nc1cccc(Cl)c1 | 0.906 | 0.981
11 | Nc1ncn[nH]1 | 0.985 | 0.997
12 | CCOP(=S)(OCC)Oc1nc(Cl)n(C(C)C)n1 | 1.02 | 1
13 | COc1cc(OC)nc(NC(=O)[N-]S(=O)(=O)c2ncccc2OCC(F)(F)F)n1.[Na+] | 1.01 | 0.885
